Measured values: PubChem BioAssay (NCI)
This is part of a sample that, as a whole, favours compounds with a hit. Of some 83,000 tested, about 20% had one in any assay.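 How to read the values: 0–100, growth inhibition (40 = 60% inhibited); 0, no net growth; -100 to 0, cell death (-40 = 40% of starting cells died; -100 = all dead).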 A number with no mark means an inactive call. Calls of active or inactive are those of the source.

system: UACC-62 melanoma; test: NCI-60 one-dose screen, 48 h (100 = growth as untreated, 0 = no growth, -100 = all killed); conditions: 10 µM unless noted
Protocol: Growth inhibition of the UACC-62 human tumor cell line is measured as a screen for anti-cancer activity. Cells are grown in 96 well plates and exposed to the test compound for 48 hours. Compounds are tested at a single concentration, which is 10^-5 M for most compounds. The reported endpoint is percent growth (GI% or GIPRCNT), where numbers from 0 - 100% represent growth inhibition, and numbers from -100% - 0 represent cell death. For example, a value of 40 represents 60% growth inhibition. A value of 0 means no net growth occurred over the course of the experiment. A value of -40 indicates 40% of cells at the beginning of the experiment died by the end of the experiment. A value of -100 means all cells are dead at the end of the experiment.
NCI-60 Human Tumor Cell Lines Screen was performed using the standard one-dose NCI protocol, which is described in more detail at https://dtp.cancer.gov/discovery_development/nci-60/default.htm.
Compounds with GIPRCNT values below 10 were considered active. Activity score was based on GIPRCNT using the following formula: […]
Score is 0 for GIPRCNT values of 100 or above, 50 for GIPRCNT values of 0, and 100 for GIPRCNT values of -100.

Compound	growth
Cn1cc(-c2cc3nc(-c4cn(C)c5ncc(Br)cc45)cc(N)n3n2)c2cc(Cl)ccc21	-96% (active)
Clc1cccc(N/N=C/c2c[nH]c3ccc(Br)cc23)n1	1.6% (active)
N#Cc1c(-c2cccc3ccccc23)cc(-c2cccc(OCC(=O)O)c2)[nH]c1=O	90.5%
Cn1cc(-c2cc3nc(-c4cn(C)c5ncccc45)cc(N)n3n2)c2ccccc21	-0.244% (active)
Cc1ccc(NCC(=O)Cn2cc(COc3ccc(C=Nc4cnc5ccccc5c4)cc3)nn2)cc1	97.8%
CC(C)CCNC(=O)N/C(N)=N/c1nc2ccccc2s1	59.2%
COc1ccc(-c2nc3cc(C)ccc3n2CC(=O)N=Nc2c(O)[nH]c3ccccc23)cc1	-37.2% (active)
COc1cc2c(c(OC)c1OC)C(=O)CC(c1cccc(NC(=O)c3cccc([N+](=O)[O-])c3)c1)O2 (stereo not given)	13.4%
CN(C)CCn1c2ccccc2c2nc3cc(C(F)(F)F)ccc3nc21	44.8%
CCN(CC)c1ccc(/C=N/Nc2nc(-c3ccc(Br)cc3)cs2)c(O)c1	77.4%
CN(C)c1nc(NCCNS(=O)(=O)c2ccc(C3=Nc4c(N)nc(N)nc4NC(c4ccccc4)C3)cc2)nc(Nc2ccc(F)cc2)n1 (stereo not given)	55.9%
CC(=O)Nc1ccc(-c2cn(-c3cccc(C(=O)Nc4ccc(N5CCN(C)CC5)cc4)c3)nn2)cn1	114%
O=C(COc1ccc(NC(=O)Nc2ccc(Cl)cc2)cc1)N/N=C/c1ccccc1	-87.5% (active)
COc1cc(OC)cc(-c2cc3ccc(N(C)C)cc3c(=O)[nH]2)c1	51.8%
O=C(Cn1c(/C=C/c2ccccc2)nc2ccccc2c1=O)Nc1ccccc1	90.1%
CN1C(=O)/C(=C/c2ccc(C(=O)Nc3ncc(Cc4ccc(Cl)cc4Cl)s3)cc2)SC1=S	8.83% (active)
N/C(=N\c1nc2ccccc2s1)NC(=O)Nc1ccc(Cl)cc1Cl	-49.8% (active)
COc1ccc(NC(=O)c2sc3nc(C(C)C)ccc3c2N)cc1	85.6%
CN(C)CCn1c2ccccc2c2nc3ccc([N+](=O)[O-])cc3nc21	-25.5% (active)
COc1c(F)ccc(C(=O)Nc2ccc3nc(NC(=O)C4CCCN(S(=O)(=O)c5ccc(C#N)cc5)C4)sc3c2)c1F (stereo not given)	78.7%

Compound	growth
Clc1cccc(-c2ccc(OCCCN3CCN(c4ccncc4)CC3)cc2)c1	-74.3% (active)
Cc1sc2c(c1C)C(c1ccc(Cl)cc1)=N[C@@H](CC(=O)NCCCCCNC(=O)COc1ccc(C3CCC(=O)NC3=O)cc1)c1nnc(C)n1-2 (stereo not given in full)	3.07% (active)
CC(=O)Nc1cccc(Nc2nccc(N[C@@H](C)c3ccccc3)n2)c1	20.6%
O=c1onc(-c2cc3ccccc3nc2Cl)n1-c1cccc2ccccc12	29.9%
CCOC(=O)C1=C(N)N(c2ccccc2)C2=C(C(=O)CC(C)(C)C2)C1c1cccc(Cl)c1Cl (stereo not given)	55.6%
Cc1cc(=O)oc2cc(OCCOc3ccc(/C=C/C(=O)Nc4ccccc4N)cc3)ccc12	33.2%
COc1ccc(-c2nc3ccc(C(=O)NN4C(=O)c5ccc([N+](=O)[O-])cc5C4=O)cc3[nH]2)cc1	80.2%
CC1(c2cc3cc(Br)ccc3oc2=O)NC(=O)c2c(/C=C/C(=O)OC3CC4CCC3(C)C4(C)C)cccc2N1 (stereo not given)	79.8%
COc1cc(-c2cc(-c3cccc(OCC(=O)O)c3)[nH]c(=O)c2C#N)cc(OC)c1OC	95.5%
O=C(C1=CNC(=S)NC1c1ccc(O)cc1)c1cc2ccccc2oc1=O (stereo not given)	95.8%
COc1ccc2[nH]c(O)c(N=NC(=O)Cn3c(-c4ccccc4)nc4cc(C)ccc43)c2c1	6.74% (active)
COc1c(F)ccc(C(=O)Nc2ccc3nc(NC(=O)C4CCCN(S(=O)(=O)c5ccc(Cl)cc5)C4)sc3c2)c1F (stereo not given)	67.1%
CC(=O)Nc1ccc(-c2nc3cc(-c4ccc(O)cc4)ccc3n2C)cc1	51.4%
COc1ccc(C2=NN(c3ccccc3)C(c3ccc(OC)c(OCc4ccccc4)c3)C2)cc1OC (stereo not given)	81.8%
CN1CCN(/C(=N\c2sc(-c3ccccc3)nc2-c2ccccc2)c2ccccc2)CC1	75.7%
S=c1c2ccccc2nc2n1CCc1c-2[nH]c2ccccc12	64.1%
COc1ccc2[nH]c(=O)c(CSc3nccc(-c4ccc(OC)c(OC)c4)n3)cc2c1	27.9%
COc1ccc(C(=O)/C=C/c2ccc(Cl)c(Cl)c2)cc1S(N)(=O)=O	-4.38% (active)
N#Cc1c(-c2cccc(O)c2O)cc(-c2ccc3ccccc3c2)[nH]c1=O	77.5%
Cc1cc(C)cc(C(=O)Nc2cccc(-c3cn(-c4ccc(S(N)(=O)=O)cc4)nn3)c2)c1	12.2%
